Nine compounds from PubChem BioAssay (NCI) can be followed below.

Test systems include SR leukemia; RPMI-8226 leukemia; OVCAR-8 ovarian; OVCAR-5 ovarian; OVCAR-4 ovarian; SK-OV-3 ovarian; IGROV1 ovarian; OVCAR-3 ovarian; HS 578T breast; NCI/ADR-RES ovarian; T-47D breast; BT-549 breast; MDA-MB-435 melanoma; SW-620 colon; MCF7 breast; HCT-116 colon; HCC-2998 colon; KM12 colon.
Holding throughout (test): NCI-60 one-dose screen, 48 h (100 = growth as untreated, 0 = no growth, -100 = all killed)
What all share (conditions): 10 µM unless noted

About 83,000 compounds went through this panel and 20% of them were active in at least one assay; those are over-represented in the sample as a whole.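 Plates (96-well) were seeded with cells, treated with compound at one concentration, and incubated for 48 hours before percent growth was determined.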 Values without a mark were called inactive. Calls of active or inactive are those of the source. The calls were made as follows: active = growth percent below 10; inactive = the rest.

For `COc1ccc(CCn2cncc2-c2c[nH]c3ccccc23)cc1`, the growth is 93.3% in the experiment on SR leukemia; 73.4% in the experiment with RPMI-8226 leukemia; 93.5% in the experiment on OVCAR-8 ovarian; 90.2% in the experiment with OVCAR-5 ovarian; 79.4% with OVCAR-4 ovarian; 87.7% in the experiment on SK-OV-3 ovarian. Further, the growth is 56.4% with IGROV1 ovarian; 88.4% in the experiment on OVCAR-3 ovarian; 78.2% with HS 578T breast; 87.6% with NCI/ADR-RES ovarian; 80.2% in the experiment on T-47D breast; 90% in the experiment on BT-549 breast. Also, the growth in the experiment with MDA-MB-435 melanoma was 100%; with SW-620 colon, 87.9%; with MCF7 breast, 78.7%; in the experiment with HCT-116 colon it was 80.5%; with HCC-2998 colon, 91.8%; with KM12 colon it was 97.8%.

As to `COc1cc2nc(-c3ccc(Cl)cc3)cc(OCCCN3CCCC3)c2cc1OC`, the growth with SR leukemia is 14.5%; in the experiment with RPMI-8226 leukemia, 20.2%; in the experiment with OVCAR-8 ovarian, 56.2%; in the experiment with OVCAR-5 ovarian, 52.6%; with OVCAR-4 ovarian it was 58.2%; in the experiment on SK-OV-3 ovarian, 75.5%. Further, the growth in the experiment on IGROV1 ovarian is 34.5%; in the experiment on OVCAR-3 ovarian it was 74.4%; in the experiment on HS 578T breast it was 68.6%; in the experiment with NCI/ADR-RES ovarian it was 47.3%; with T-47D breast, 32%; with BT-549 breast, 37.3%. Also, the growth is -7.23% (active) in the experiment on MDA-MB-435 melanoma; 30.4% in the experiment with SW-620 colon; 48.1% in the experiment with MCF7 breast; 23.4% with HCT-116 colon; 72.4% in the experiment on HCC-2998 colon; 41.4% with KM12 colon.

`N#CC1=C(/N=C/c2ccccc2)Oc2c(ccc3ccccc23)C1c1ccc([N+](=O)[O-])cc1` (configuration not stated): the growth in the experiment with SR leukemia is 81%; with RPMI-8226 leukemia, 92%; in the experiment on OVCAR-8 ovarian it was 95%; in the experiment with OVCAR-5 ovarian, 101%; in the experiment on OVCAR-4 ovarian, 88.2%; in the experiment with SK-OV-3 ovarian it was 86.9%. Moreover, the growth in the experiment on IGROV1 ovarian is 56.6%; in the experiment on OVCAR-3 ovarian, 86.4%; in the experiment on HS 578T breast, 91.6%; in the experiment with NCI/ADR-RES ovarian, 95.6%; in the experiment with T-47D breast it was 76.5%; with BT-549 breast, 103%. The growth in the experiment with MDA-MB-435 melanoma is 101%; with SW-620 colon, 93%; in the experiment with MCF7 breast it was 78.4%; in the experiment on HCT-116 colon, 92%; in the experiment with HCC-2998 colon, 98.3%; in the experiment with KM12 colon it was 97.6%.

`O=C(Cc1ccc(/C=C/C(=O)c2ncc[nH]2)cc1)Nc1ccc(Cl)cc1`: the growth was 0.986% (active) with SR leukemia; -29.2% (active) in the experiment on RPMI-8226 leukemia; -6.61% (active) in the experiment on OVCAR-8 ovarian; 41.7% in the experiment with OVCAR-5 ovarian; 37.5% in the experiment on OVCAR-4 ovarian; 64.3% with SK-OV-3 ovarian. Further, the growth was 27.9% with IGROV1 ovarian; -4.9% (active) in the experiment on OVCAR-3 ovarian; 5.07% (active) with HS 578T breast; 19.5% with NCI/ADR-RES ovarian; 23.2% with T-47D breast; 29.3% in the experiment with BT-549 breast. The growth in the experiment with MDA-MB-435 melanoma was 23.8%; with SW-620 colon, -35.3% (active); with MCF7 breast it was 13%; in the experiment with HCT-116 colon it was -47.5% (active); with HCC-2998 colon, 79.4%; in the experiment with KM12 colon, -39% (active).

As to `O=C(Nc1ccccc1)Nc1ccc2cc3ccc(NC(=O)Nc4ccccc4)cc3nc2c1`, the growth is -18.6% (active) with SR leukemia; 104% in the experiment on RPMI-8226 leukemia; -23.7% (active) with OVCAR-8 ovarian; 92.4% in the experiment on OVCAR-5 ovarian; -31.9% (active) in the experiment with OVCAR-4 ovarian; 112% in the experiment with SK-OV-3 ovarian. Moreover, the growth is 51% with IGROV1 ovarian; -11.6% (active) in the experiment on OVCAR-3 ovarian; -26.7% (active) in the experiment on HS 578T breast; 102% with NCI/ADR-RES ovarian; -3.77% (active) with T-47D breast; 86.2% with BT-549 breast. Further, the growth with MDA-MB-435 melanoma was 21.9%; in the experiment on SW-620 colon, -62.7% (active); with MCF7 breast it was 27.2%; in the experiment with HCT-116 colon, -57.1% (active); in the experiment with HCC-2998 colon it was -28.9% (active); with KM12 colon, 38.9%.

With `COc1cc(/C(C)=C(\c2ccc(Cl)cc2)c2ccc(OCCN3CCCC3)cc2)ccc1F`, the growth is -25.3% (active) in the experiment on SR leukemia; 14.7% with RPMI-8226 leukemia; 69.1% in the experiment with OVCAR-8 ovarian; 74.8% in the experiment with OVCAR-5 ovarian; 51.8% in the experiment on OVCAR-4 ovarian; 108% in the experiment on SK-OV-3 ovarian. The growth in the experiment with IGROV1 ovarian was 40.4%; with OVCAR-3 ovarian it was 63%; in the experiment with HS 578T breast it was 70.5%; in the experiment with NCI/ADR-RES ovarian, 69.9%; in the experiment on T-47D breast it was 55.1%; in the experiment with BT-549 breast, 79.1%. Further, the growth was 51.3% with MDA-MB-435 melanoma; 43.2% with SW-620 colon; 26.5% in the experiment on MCF7 breast; 39.2% in the experiment with HCT-116 colon; 57.4% in the experiment with HCC-2998 colon; 36.7% in the experiment with KM12 colon.

Regarding `CC(=O)N1N=C(c2ccc(-n3ccc(C(F)(F)F)n3)c(F)c2)CC1c1ccc[nH]1` (configuration not stated), the growth with SR leukemia was 92.8%; in the experiment with RPMI-8226 leukemia, 80.8%; in the experiment on OVCAR-8 ovarian, 98.9%; in the experiment on OVCAR-5 ovarian, 105%; in the experiment with OVCAR-4 ovarian it was 102%; in the experiment on SK-OV-3 ovarian it was 118%. For the same compound, the growth in the experiment on IGROV1 ovarian was 112%; in the experiment with OVCAR-3 ovarian, 107%; in the experiment on HS 578T breast it was 106%; in the experiment with NCI/ADR-RES ovarian, 104%; with T-47D breast, 91.9%; in the experiment on BT-549 breast it was 111%. The growth is 99.8% with MDA-MB-435 melanoma; 107% in the experiment on SW-620 colon; 92.8% with MCF7 breast; 103% in the experiment on HCT-116 colon; 111% with HCC-2998 colon; 101% with KM12 colon.

With `COc1ccccc1NS(=O)(=O)c1cccc(C(=O)Nc2ccc(Br)cc2)c1`, the growth in the experiment on SR leukemia is 50.4%; with RPMI-8226 leukemia it was 38.4%; in the experiment on OVCAR-8 ovarian, 57.6%; in the experiment with OVCAR-5 ovarian, 68.9%; in the experiment with OVCAR-4 ovarian, 35.3%; in the experiment with SK-OV-3 ovarian, 44.1%. The growth is 46.6% in the experiment on IGROV1 ovarian; 45.8% in the experiment on OVCAR-3 ovarian; 73.8% with HS 578T breast; 27.6% in the experiment on NCI/ADR-RES ovarian; 21.2% in the experiment with T-47D breast; 37.2% in the experiment on BT-549 breast. In addition, the growth in the experiment on MDA-MB-435 melanoma is 35.3%; in the experiment on SW-620 colon, 55.1%; in the experiment on MCF7 breast, 32.5%; in the experiment with HCT-116 colon, 37.9%; in the experiment with HCC-2998 colon, 57.5%; in the experiment with KM12 colon it was 34.6%.

Turning to `CN1CCN(C(=O)[C@]23CCC(C)(C)C[C@H]2C2=CC[C@@H]4[C@@]5(C)C/C(=C/c6ccncc6)C(=O)C(C)(C)[C@@H]5CC[C@@]4(C)[C@]2(C)CC3)CC1`, the growth in the experiment with SR leukemia is 7.07% (active); in the experiment on RPMI-8226 leukemia, 7.22% (active); in the experiment on OVCAR-8 ovarian, 55.3%; in the experiment on OVCAR-5 ovarian it was 86.9%; in the experiment with OVCAR-4 ovarian, 57.4%; with SK-OV-3 ovarian, 77.6%. The growth in the experiment with IGROV1 ovarian was 74.4%; in the experiment with OVCAR-3 ovarian, 47.2%; with HS 578T breast it was 50.4%; in the experiment on NCI/ADR-RES ovarian, 56.3%; with T-47D breast, 37%; in the experiment with BT-549 breast it was 80.2%. Besides, the growth was 48.2% in the experiment with MDA-MB-435 melanoma; 33.8% with SW-620 colon; 18.1% with MCF7 breast; 16.4% with HCT-116 colon; 43.8% with HCC-2998 colon; 45.8% with KM12 colon.
